Test results published in PubChem BioAssay AID1159580 (chemical genetic matrix, 2015).
About 2,000 (36%) of roughly 5,500 compounds were called active. Not shown: some 18% with an inconclusive outcome. No stated cut-off is given here; in the data, active means normalized growth mostly below about 0.91 (no sharp cut-off); inconclusive means no clear call, values can overlap the other calls; inactive means mostly above about 0.92. Some of the results follow.

Assay: chemical genetic growth profiling, strain panel (AID 1159580);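 further: tested at 20 µM; growth read once vehicle control cultures reached saturation at 30 °C; 1 = growth at the plate median or of vehicle wells; lower values mean less growth of the strain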
Conditions: S. cerevisiae deletion strains, growth OD

Measured: normalized growth

Oc1ccc([C@H]2Oc3cc(O)cc(O)c3C[C@H]2O)cc1
inactive: locus YAL021C, strain ccr4, active compounds read low 0.995 | locus YAL026C, strain drs2, active compounds read low 0.991 | locus YAL030W, strain snc1, active compounds read low 0.988 | locus YBL061C, strain skt5, active compounds read low 0.98 | locus YBR009C, strain hhf1, active compounds read low 1.02 | locus YBR023C, strain chs3, active compounds read low 0.99 | locus YBR171W, strain sec66, active compounds read low 0.969 | locus YBR231C, strain swc5, active compounds read low 0.94 | locus YBR279W, strain paf1, active compounds read low 0.999 | locus YCL011C, strain gbp2, active compounds read low 1.01 | locus YCL016C, strain dcc1, active compounds read low 1.01 | locus YCL069W, strain vba3, active compounds read low 0.981 | locus YCR088W, strain abp1, active compounds read low 0.987 | locus YDL005C, strain med2, active compounds read low 0.988 | locus YDL040C, strain nat1, active compounds read low 0.983 | locus YDR001C, strain nth1, active compounds read low 0.987 | locus YDR069C, strain doa4, active compounds read low 0.952 | locus YDR137W, strain rgp1, active compounds read low 0.996 | locus YDR159W, strain sac3, active compounds read low 0.939 | locus YDR195W, strain ref2 0.933 | locus YDR297W, strain sur2, active compounds read low 0.984 | locus YDR334W, strain swr1, active compounds read low 0.976 | locus YDR335W, strain msn5, active compounds read low 0.995 | locus YDR392W, strain spt3, active compounds read low 0.929 | locus YEL003W, strain gim4, active compounds read low 0.97 | locus YEL037C, strain rad23, active compounds read low 0.982 | locus YEL061C, strain CIN8 (second series), active compounds read low 0.979 | locus YER015W, strain faa2, active compounds read low 0.998 | locus YER016W, strain bim1, active compounds read low 0.991 | locus YER111C, strain swi4, active compounds read low 0.967 | locus YER155C, strain BEM2 (second series), active compounds read low 0.948 | locus YFR010W, strain ubp6, active compounds read low 0.971 | locus YGL167C, strain pmr1, active compounds read low 0.986 | locus YGL173C, strain kem1, active compounds read low 0.977 | locus YGL227W, strain vid30, active compounds read low 0.987 | locus YGL240W, strain doc1, active compounds read low 0.969 | locus YGL253W, strain hxk2, active compounds read low 0.956 | locus YHR013C, strain ard1, active compounds read low 1.01 | locus YHR027C, strain rpn1, active compounds read low 0.979 | locus YHR030C, strain SLT2, active compounds read low 0.983 | locus YHR079C, strain IRE1, active compounds read low 0.981 | locus YHR142W, strain chs7, active compounds read low 0.993 | locus YJL092W, strain hpr5, active compounds read low 0.983 | locus YJL095W, strain BCK1 (second series), active compounds read low 0.977 | locus YJL095W, strain BCK1, active compounds read low 0.97 | locus YJL115W, strain asf1, active compounds read low 0.976 | locus YJL129C, strain trk1, active compounds read low 0.978 | locus YJL154C, strain vps35, active compounds read low 0.984 | locus YJL164C, strain tpk1, active compounds read low 1 | locus YJL166W, strain qcr8, active compounds read low 0.998 | locus YJR066W, strain TOR1, active compounds read low 0.947 | locus YKL160W, strain elf1, active compounds read low 1.02 | locus YKR026C, strain gcn3, active compounds read low 0.968 | locus YKR091W, strain srl3, active compounds read low 0.992 | locus YLL001W, strain dnm1, active compounds read low 0.956 | locus YLL026W, active compounds read low 0.993 | locus YLL041C, strain sdh2, active compounds read low 0.983 | locus YLR027C, strain aat2, active compounds read low 0.976 | locus YLR113W, strain HOG1, active compounds read low 0.977 | locus YLR221C, strain rsa3, active compounds read low 0.964 | locus YLR258W, strain gsy2, active compounds read low 0.999 | locus YLR262C, strain YPT6 (second series), active compounds read low 1 | locus YLR320W, strain mms22, active compounds read low 0.982 | locus YLR342W, strain FKS1, active compounds read low 0.99 | locus YLR357W, strain rsc2, active compounds read low 0.949 | locus YLR370C, strain arc18, active compounds read low 0.977 | locus YLR384C, strain iki3, active compounds read low 0.991 | locus YML120C, strain ndi1, active compounds read low 1 | locus YMR058W, strain fet3, active compounds read low 0.985 | locus YMR125W, strain sto1, active compounds read low 0.99 | locus YMR129W, active compounds read low 0.989 | locus YMR205C, strain PFK2, active compounds read low 1 | locus YMR231W, strain pep5, active compounds read low 0.976 | locus YNL071W, strain lat1, active compounds read low 1 | locus YNL183C, strain NPR1, active compounds read low 0.956 | locus YNL209W, strain ssb2, active compounds read low 1.01 | locus YNL248C, strain rpa49, active compounds read low 0.956 | locus YNL322C, strain KRE1 (second series), active compounds read low 0.995 | locus YNR049C, strain mso1, active compounds read low 0.987 | locus YOR001W, strain rrp6, active compounds read low 0.947 | locus YOR070C, strain gyp1, active compounds read low 0.99 | locus YOR080W, strain dia2, active compounds read low 0.974 | locus YOR083W, strain WHI5, active compounds read low 1.01 | locus YOR106W, strain vam3, active compounds read low 1.02 | locus YOR231W, strain MKK1, active compounds read low 0.978 | locus YOR265W, strain rbl2, active compounds read low 0.981 | locus YOR270C, strain vph1, active compounds read low 0.958 | locus YOR290C, strain snf2, active compounds read low 1.03 | locus YPL051W, strain arl3, active compounds read low 0.954 | locus YPL078C, strain atp4, active compounds read low 1.01 | locus YPL106C, strain sse1, active compounds read low 0.982 | locus YPL240C, strain hsp82, active compounds read low 0.989 | locus YPL256C, strain CLN2, active compounds read low 0.967
